Screens: PubChem, several laboratories
In the library only some 2.2% were active in any assay of this set; here they are far more common.
Ba/F3 V617F tox: lowers viability of Ba/F3 cells expressing EpoR and JAK2V617F. ATP luminescence. inhibition, % at 5.6 µM. 220,000 tested, 1.1% active;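 active = inhibition above the campaign mean plus 3 SD over all tested compounds, cut at about 24% in these data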;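 also: cytokine-independent growth of Ba/F3 cells driven by EpoR plus mutant JAK2; 0% = DMSO-treated cells and 100% = JAK inhibitor I control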
KLF5 inhibitor: suppresses KLF5 promoter-driven expression; DLD-1 KLF5 promoter-luciferase reporter, luminescence; inhibition, % at 5 µM; 290,000 tested, 0.23% active;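 active = inhibition above a per-plate limit of that plate's mean compound inhibition plus 3 SD, cut at about 60% in these data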;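 also: 0% = DMSO wells and 100% = LY294002 at 200 µM; higher means less KLF5 promoter-driven luciferase light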
APP transl inh: APP translation inhibition | SH-SY5Y APP 5'UTR-luciferase reporter, luminescence | inhibition, % at 2 µM | 190,000 tested, 0.82% active | AID 1285;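 active = inhibition above a set limit, derived from the sample mean plus 3 SD, cut at about 45% in these data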
BaF3 tox: reduces parental Ba/F3 cell viability, JAK2V617F counter-screen. CellTiter-Glo ATP luminescence. inhibition, % at 5.6 µM. 220,000 tested, 1.1% active;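 active = inhibition above a per-campaign cutoff, the mean inhibition of all tested compounds plus 3 SD, cut at about 27% in these data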;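 also: 0% = DMSO wells and 100% = JAK Inhibitor I control wells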
aSyn UTR inh: MLPCN primary screen, SNCA 5' untranslated region | alpha-synuclein 5'UTR reporter, inhibitor activity | inhibition, % (tested at 7.5 µM) | 300,000 tested, 0.82% active | AID 1813; in the data active = inhibition above about 60%;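 also: H4 neuroglioblastoma cells stably carrying SNCA 5'UTR luciferase fusion; 0% = DMSO wells and 100% = positive control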
IEC-6 cytotox: kills IEC-6 intestinal cells in KLF5 counter-screen; 290,000 tested, 0.78% active; inhibition, % at 5 µM; IEC-6 cytotoxicity, luminescence viability; in the data active = inhibition above about 22%;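 also: 0% = plate median of test compound wells and 100% = cytotoxic reference compound wells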
Active calls of the source: *; ? = inconclusive; nt = no result given.

SMILES	Ba/F3 V617F tox	KLF5 inhibitor	APP transl inh	BaF3 tox	aSyn UTR inh	IEC-6 cytotox
C=C(C)COc1ccc(-c2ncncc2-c2ccccc2)c(O)c1	nt	-24	nt	nt	8	-4
OC(COc1ccccc1)CN1CCCCCC1 (configuration not stated)	0	5	-13	81*	-7	11
COc1ccc(/C=C/C2=CCN(Cc3ccc(OC)cc3)CC2)cc1	16	5	13	38*	12	-5
O=C(Nc1cccc(-c2nc3ccccc3o2)c1)c1ccc(N2C(=O)C3C4C=CC(C4)C3C2=O)cc1 (configuration not stated)	0	-32	-11	1	88*	-4
Clc1ccc(-c2nnc(NC3=NCCCCC3)o2)cc1	12	-44	-152	14	75*	4
Oc1ccc(N=Nc2ccc3c(c2)OCCO3)c(O)c1	1	-22	nt	0	62*	1
CCSc1nnc(-c2ccc(S(=O)(=O)N3CCOCC3)cc2)n1C	nt	3	nt	nt	10	8
Cc1ccccc1NNC(N)=S	-1	-10	-22	4	14	0
O=C1c2cccc3c([N+](=O)[O-])ccc(c23)C(=O)N1Cc1cccnc1	42*	-13	82*	37*	-5	6
COc1ccc(OC)c(N(/C(N)=N/c2nc(C)cc(C)n2)S(=O)(=O)c2ccc(NC(C)=O)cc2)c1	nt	-3	nt	nt	15	7
O=C(CSc1nnc(COc2ccc(Cl)cc2)o1)N1c2ccccc2CCc2ccccc21	25*	-20	0	46*	?	12
COc1ccc2cc1Oc1ccc(cc1)C[C@H]1c3c(cc4c(c3Oc3cc5c(cc3OC)CCN(C)[C@@H]5C2)OCO4)CCN1C	nt	nt	nt	nt	109*	nt
Cc1cc(NC(=O)c2cccc(S(=O)(=O)N3c4ccccc4CC3C)c2)no1 (configuration not stated)	1	-40	nt	1	33	1
O=C(C1=C[C@@H](c2csc3ccccc23)C[C@@H](OCc2ccc(CO)cc2)O1)N1CCN(Cc2ccc3c(c2)OCO3)CC1	2	-10	13	0	69*	-1
N=c1c2c(n(Cc3ccc(Cl)cc3)c3c1CCC3)CCC2	95*	38	-2	73*	54	6
CN(Cc1ccccc1)C(=O)COC(=O)c1ccc(=O)n(Cc2ccccc2)n1	nt	nt	nt	nt	2	nt
COc1cc(/C=N/NC(=O)C(Cc2c[nH]c3ccccc23)NC(=O)OCC(C)C)cc([N+](=O)[O-])c1OCc1ccccc1 (configuration not stated)	95*	-12	-24	100*	-61	3
Fc1ccccc1/C=N/Nc1nc(-c2ccccn2)nc2ccccc12	0	16	nt	3	81*	3
COC(=O)c1c(NC(=O)c2ccccc2)sc2c1CC(C)(C)NC2(C)C	1	-17	10	1	4	3
Cc1ccc(NC(=S)N=Nc2c(O)n(C)c3ccc(S(=O)(=O)N4CCOCC4)cc23)cc1	2	7	69*	7	75*	5
CC(C)[C@H]1C(=O)Nc2ccccc2N1C(=O)N[C@@H](Cc1ccccc1)C(=O)N[C@@H](C(=O)O)c1ccccc1	nt	-7	nt	nt	-15	5
CCCn1c(C)cc(C(=O)COc2ccc(-c3nnco3)cc2)c1C	2	-53	-16	9	-39	8
CCCCN(C(=O)CCNC(=O)NC12CC3CC(CC(C3)C1)C2)c1c(N)n(CCC)c(=O)[nH]c1=O	nt	nt	nt	nt	16	nt
Cc1ccc(/C=N/NC(=O)c2nnn(-c3nonc3N)c2CSc2ccc(Cl)cc2)o1	nt	-14	nt	nt	-6	0
Cc1ccc(CCNC(=O)CN(C)S(=O)(=O)c2ccc3c(c2)n(C)c(=O)c(=O)n3C)cc1	-3	-23	nt	-1	-14	0
SMILES	Ba/F3 V617F tox	KLF5 inhibitor	APP transl inh	BaF3 tox	aSyn UTR inh	IEC-6 cytotox
N#CCOC(=O)C1CCN(S(=O)(=O)c2ccc3c(c2)OCCO3)CC1	nt	nt	nt	nt	-7	nt
CCOC(=O)c1c(C)[nH]c(C(=O)COC(=O)/C=C/c2ccc(OC(F)F)cc2)c1C	9	-12	3	65*	-2	-2
CC(C)(CC(=O)O)CC(=O)N1CCCN(c2nccc(C(F)(F)F)n2)CC1	nt	-3	nt	nt	9	6
Cn1c(-c2cccc([N+](=O)[O-])c2)[n+](C)c2ccccc21	58*	1	-1	70*	19	3
CC(NC(=O)Cn1cc([N+](=O)[O-])cn1)c1ccc(C(C)(C)C)cc1 (configuration not stated)	nt	nt	nt	nt	15	nt
C/C(=N\NC(=O)CCCNc1ccc(C)cc1)c1ccccn1	1	-30	31	4	78*	2
COc1ccc(/C=C2\SC(=S)N(CCC(=O)NCCCn3ccnc3)C2=O)cc1	nt	22	nt	nt	54	-5
Cc1ccc(NC2CCCN(C(=O)CCn3nccc3C)C2)cc1C (configuration not stated)	nt	-35	nt	nt	-5	-7
O=C(COc1nsnc1N1CCOCC1)Nc1ccc(Br)cc1	nt	-14	nt	nt	24	1
c1ccc(-c2noc(-c3ccc4ccccc4c3)n2)cc1	-2	37	-150	0	77*	2
COc1ccc(Br)cc1CN1CCN(C(=O)c2cccc(F)c2)CC1	nt	10	nt	nt	16	6
CCOC(=O)c1c(NC(=O)COC(=O)CC(NC(C)=O)c2ccccc2)sc(C(=O)NC)c1C (configuration not stated)	nt	nt	nt	nt	11	nt
COc1cc(C)c(Cc2cnc(N)nc2N)cc1OC	33*	-16	nt	-2	-2	-8
CCN1C(=O)[C@H]2[C@@H](c3ccc(C)cc3)N3C(=O)N(c4ccccc4)C(=O)[C@@]3(CC)[C@H]2C1=O	nt	-20	nt	nt	-34	-7
Cc1ccc(S(=O)(=O)CCC(=O)OCC(=O)NCC(=O)Nc2c(C)cc(C)cc2C)cc1	nt	nt	nt	nt	6	nt
O=C(Nc1ccccn1)c1onc2c1CCCC2	2	-100	-150	8	96*	4
Cc1ccc(C(=O)NCCCNC(=O)c2ccco2)cc1C	nt	-26	nt	nt	11	3
Cc1ccc(CN2CC(C(=O)NCCCSc3ccccc3)CC2=O)cc1 (configuration not stated)	nt	5	nt	nt	12	-1
O=C(CSc1nnc(COc2ccc(Cl)cc2)o1)N1CCCC1	nt	-8	nt	nt	12	-4
COc1ccccc1NC(=O)CSc1nnc(C2CCCCC2)n1C	2	11	-1	3	-6	10
Cc1ccc(NC(=O)CN(C)C(=O)Cn2ncc(Cl)c(Cl)c2=O)cc1	0	-16	96*	-2	82*	19
CCCCC(CCC(=O)Nc1ccn(-c2ccccc2)n1)C(=O)O (configuration not stated)	-3	10	nt	63*	-2	8
CCOC(=O)C1CCCN(C(=O)CCn2nnnc2CN2CCOCC2)C1 (configuration not stated)	nt	-11	nt	nt	-27	2
O=C(Nc1ccc(NS(=O)(=O)c2ccccc2)cc1)c1ccc(Cl)cc1	nt	-2	nt	nt	-21	2
CC(/C=N/NC(=O)c1cc(-c2ccc(Cl)cc2)nc2ccccc12)=C\c1ccco1	3	-3	-2	5	85*	10
O=c1c2sc(-c3ccccc3)cc2nc2n1CCC2	2	-10	-125	5	82*	3
CCCCCCOc1ccc(/C(N)=N/O)cc1	27*	-100	-78	37*	-173	0
COCCOC(=O)c1[nH]c2c(c1C)C(=O)CC(c1ccco1)C2 (configuration not stated)	76*	16	96*	77*	44	17
